For nine compounds, growth results are on record in PubChem BioAssay (NCI).

Molecules are shown by their SMILES. The panel holds about 83,000 compounds, 20% with a hit somewhere; the sample as a whole holds those more often.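 Plates (96-well) were seeded with cells, treated with compound at one concentration, and incubated for 48 hours before percent growth was determined.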 Values without a mark were called inactive. The source made the active and inactive calls. The calls were made as follows: active = growth percent below 10; inactive = the rest.

Some test systems named below: SK-MEL-2 melanoma; EKVX NSCLC; SN12C renal; TK-10 renal; ACHN renal; CAKI-1 renal; A498 renal; CCRF-CEM leukemia; MOLT-4 leukemia; SR leukemia; RPMI-8226 leukemia; OVCAR-8 ovarian; OVCAR-5 ovarian; OVCAR-4 ovarian; SK-OV-3 ovarian; IGROV1 ovarian; OVCAR-3 ovarian; HS 578T breast; NCI/ADR-RES ovarian; UO-31 renal.
What all share (assay): NCI-60 one-dose screen, 48 h (100 = growth as untreated, 0 = no growth, -100 = all killed)
What all share (conditions): 10 µM unless noted

Take `CCOC(=O)C(Br)=P(c1ccccc1)(c1ccccc1)c1ccccc1`: the growth in the experiment on SK-MEL-2 melanoma was 98.8%; in the experiment on EKVX NSCLC, 103%; in the experiment with SN12C renal, 101%; in the experiment with TK-10 renal, 117%; in the experiment with ACHN renal, 104%; with CAKI-1 renal it was 82.9%. Moreover, the growth with A498 renal is 109%; with CCRF-CEM leukemia it was -40.7% (active); in the experiment on MOLT-4 leukemia it was 99.6%; in the experiment on SR leukemia, 90.2%; in the experiment on RPMI-8226 leukemia it was 83.1%; in the experiment on OVCAR-8 ovarian, 90.4%. Also, the growth was 106% in the experiment on OVCAR-5 ovarian; 106% in the experiment on OVCAR-4 ovarian; 102% in the experiment on SK-OV-3 ovarian; -30.7% (active) with IGROV1 ovarian; 98% in the experiment with OVCAR-3 ovarian; 119% in the experiment on HS 578T breast. Also, the growth in the experiment on NCI/ADR-RES ovarian is 103%.
With `N#Cc1ccccc1C#Cc1ccccc1C#Cc1ccc(OCCCCCCOc2ccc(C#Cc3ccccc3C#Cc3ccccc3C#N)cc2)cc1`, the growth with SK-MEL-2 melanoma was 98.3%; in the experiment on EKVX NSCLC it was 111%; in the experiment with SN12C renal, 104%; in the experiment on TK-10 renal, 147%; in the experiment on ACHN renal it was 109%; with CAKI-1 renal, 116%. The growth was 113% with A498 renal; 3.16% (active) in the experiment on CCRF-CEM leukemia; 103% in the experiment on MOLT-4 leukemia; 113% with SR leukemia; 108% in the experiment on RPMI-8226 leukemia; 98.7% in the experiment on OVCAR-8 ovarian. Moreover, the growth was 96% in the experiment on OVCAR-5 ovarian; 107% in the experiment with OVCAR-4 ovarian; 111% in the experiment with SK-OV-3 ovarian; -19% (active) with IGROV1 ovarian; 126% in the experiment on OVCAR-3 ovarian; 110% in the experiment on HS 578T breast. Besides, the growth with NCI/ADR-RES ovarian was 104%.
As to `COc1cccc(N2CCN(c3cccc(C)n3)CC2)c1`, the growth was 94% in the experiment with SK-MEL-2 melanoma; 106% with EKVX NSCLC; 105% with SN12C renal; 123% with TK-10 renal; 108% in the experiment on ACHN renal; 82.4% with CAKI-1 renal. Also, the growth in the experiment with A498 renal is 93.9%; in the experiment on MOLT-4 leukemia, 101%; with RPMI-8226 leukemia, 115%; in the experiment with OVCAR-8 ovarian, 87.1%; with OVCAR-5 ovarian it was 96.5%; in the experiment with OVCAR-4 ovarian it was 116%. For the same compound, the growth in the experiment on SK-OV-3 ovarian is 107%; in the experiment with IGROV1 ovarian, -11.8% (active); with OVCAR-3 ovarian, 87.5%; with HS 578T breast, 100%; in the experiment with NCI/ADR-RES ovarian, 95.5%.
`COc1ccc(CNC(=O)c2c(C)n([O-])c3ccc(OC)cc3[n+]2=O)cc1`: the growth in the experiment with SK-MEL-2 melanoma was 102%; in the experiment on EKVX NSCLC, 87.8%; in the experiment on SN12C renal, 108%; in the experiment with TK-10 renal it was 104%; in the experiment on ACHN renal, 111%; in the experiment with CAKI-1 renal, 230%. Moreover, the growth is 104% in the experiment on A498 renal; 100% in the experiment with CCRF-CEM leukemia; 103% with MOLT-4 leukemia; 90.4% in the experiment on SR leukemia; 94% in the experiment on RPMI-8226 leukemia; 87% with OVCAR-8 ovarian. The growth with OVCAR-5 ovarian was 103%; in the experiment with OVCAR-4 ovarian, 105%; with SK-OV-3 ovarian it was 126%; in the experiment with OVCAR-3 ovarian, 187%; in the experiment with HS 578T breast it was 108%; with NCI/ADR-RES ovarian, 21.3%.
On to `COc1cccc(-c2nc(-c3ccc(N)cc3)co2)c1`, for which the growth in the experiment on SK-MEL-2 melanoma is 99.8%; with EKVX NSCLC, 102%; in the experiment on SN12C renal, 95.2%; in the experiment with TK-10 renal it was 109%; in the experiment on ACHN renal, 106%; with CAKI-1 renal, 94.7%. For the same compound, the growth is 100% in the experiment with A498 renal; 81.8% in the experiment on MOLT-4 leukemia; 89.5% in the experiment with RPMI-8226 leukemia; 85.8% in the experiment on OVCAR-8 ovarian; 115% in the experiment on OVCAR-5 ovarian; 109% with OVCAR-4 ovarian. For the same compound, the growth in the experiment on SK-OV-3 ovarian was 118%; in the experiment with IGROV1 ovarian, -0.817% (active); in the experiment on OVCAR-3 ovarian, 82%; in the experiment with HS 578T breast, 115%; with NCI/ADR-RES ovarian it was 92.8%.
On to `CC(=O)Nc1ccc(C(=O)COc2cccc(/C=C3\CCc4ccccc4C3=O)c2)cc1`, for which the growth is 51.2% with SK-MEL-2 melanoma; 80.3% in the experiment on EKVX NSCLC; 99.5% with SN12C renal; 103% with TK-10 renal; 92.1% with ACHN renal; 254% in the experiment on CAKI-1 renal. The growth in the experiment on A498 renal was 92.7%; in the experiment with CCRF-CEM leukemia it was 11.6%; in the experiment on MOLT-4 leukemia, 38%; in the experiment with SR leukemia it was 52.4%; in the experiment with RPMI-8226 leukemia, 19.6%; in the experiment with OVCAR-8 ovarian, 88.4%. The growth is 104% in the experiment on OVCAR-5 ovarian; 83.4% with OVCAR-4 ovarian; 95.5% with SK-OV-3 ovarian; 238% with OVCAR-3 ovarian; 99.7% in the experiment on HS 578T breast; 83% with NCI/ADR-RES ovarian.
For the compound `CCCCCN(CCCCC)CCCNc1c2c(nc3ccc(Cl)cc13)CCCC2`, the growth with SK-MEL-2 melanoma is 13.4%; in the experiment on EKVX NSCLC it was 50.7%; in the experiment with SN12C renal it was 49.9%; with TK-10 renal, 31.5%; in the experiment on ACHN renal, 40.8%; in the experiment with CAKI-1 renal, 26.6%. The growth was 38.4% with A498 renal; 27% with CCRF-CEM leukemia; 27.8% with MOLT-4 leukemia; 0.527% (active) with SR leukemia; 4.62% (active) with RPMI-8226 leukemia; 37.5% in the experiment with OVCAR-8 ovarian. Also, the growth in the experiment with OVCAR-5 ovarian was 41.2%; with OVCAR-4 ovarian it was 17.6%; with SK-OV-3 ovarian it was 66.6%; in the experiment on IGROV1 ovarian, 17.5%; with OVCAR-3 ovarian, 58.1%; in the experiment on HS 578T breast, 71.6%. In addition, in the experiment on NCI/ADR-RES ovarian, the growth is 48.9%.
Regarding `CCOC(=O)/C=C1/SC(=Nc2ccc(C#N)cc2)N(Cc2ccco2)C1=O`, the growth was 78.5% in the experiment with SK-MEL-2 melanoma; 74% in the experiment on EKVX NSCLC; 52.5% in the experiment with SN12C renal; 31.6% in the experiment with UO-31 renal; 87% with A498 renal; 0.581% (active) in the experiment with CCRF-CEM leukemia. Besides, the growth in the experiment on MOLT-4 leukemia is -6.94% (active); in the experiment on SR leukemia, 0.973% (active); in the experiment on RPMI-8226 leukemia, -33.8% (active); in the experiment with OVCAR-8 ovarian it was 54.2%; in the experiment on OVCAR-5 ovarian it was 37.4%; in the experiment with OVCAR-4 ovarian, 51.2%. Also, the growth in the experiment with SK-OV-3 ovarian was 91.7%; in the experiment on IGROV1 ovarian, 26.3%; with HS 578T breast it was 65.4%; with NCI/ADR-RES ovarian it was 40.9%.
Turning to `N#Cc1c(NC(=O)c2ccco2)[n+]([O-])c2cc(Cl)c(Cl)cc2[n+]1[O-]`, the growth is 89.9% in the experiment on SK-MEL-2 melanoma; 82.4% in the experiment with EKVX NSCLC; 94.1% in the experiment on SN12C renal; 163% in the experiment on TK-10 renal; 110% in the experiment with ACHN renal; 134% in the experiment with CAKI-1 renal. Moreover, the growth in the experiment on A498 renal is 109%; in the experiment on MOLT-4 leukemia, 1.53% (active); with RPMI-8226 leukemia, 92.2%; in the experiment with OVCAR-8 ovarian, 100%; with OVCAR-5 ovarian, 87.4%; in the experiment with OVCAR-4 ovarian, 100%. For the same compound, the growth in the experiment on SK-OV-3 ovarian was 118%; in the experiment with IGROV1 ovarian, -12.2% (active); in the experiment with OVCAR-3 ovarian it was 109%; in the experiment with HS 578T breast, 84.4%; in the experiment on NCI/ADR-RES ovarian, 88.7%.
